# In the supplement of paper PMC4466140:
# B1: unnamed (peptide)
# chain: QPPLPSSAPPIPTSH
# Target: AgAbp1
# Assay: SPOT peptide array binding signal intensity (averaged, normalized) (arbitrary units (background-subtracted, floor 0; scale differs between SH3 domains)); higher = stronger binding of the SH3 domain to the peptide
# Method in brief: (§1)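 Four yeast species supplied the SH3 domains, which were expressed as GST fusions in E. coli BL21(DE3) and purified on glutathione Sepharose. Incubation with cellulose membranes carrying synthetic 15-mer peptides, cysteines exchanged for serines, ran overnight at 4°C at 10 μg/ml in TBS-based blocking buffer. Binding signal is reported as normalized, background-subtracted spot intensity averaged over replicates, in arbitrary units not shared between domains.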
row,Binder,SPOT peptide array binding signal intensity
1,B1,≤ 0

# Target: AgBbc1
# Assay: as above
# Method in brief: as §1
row,Binder,SPOT peptide array binding signal intensity
1,B1,≤ 0

# Target: AgBem1-D1
# Assay: as above
# Method in brief: as §1
row,Binder,SPOT peptide array binding signal intensity
1,B1,≤ 0

# Target: AgBzz1-D1
# Assay: as above
# Method in brief: as §1
row,Binder,SPOT peptide array binding signal intensity
1,B1,35

# Target: AgBzz1-D2
# Assay: as above
# Method in brief: as §1
row,Binder,SPOT peptide array binding signal intensity
1,B1,≤ 0

# Target: AgCyk3
# Assay: as above
# Method in brief: as §1
row,Binder,SPOT peptide array binding signal intensity
1,B1,≤ 0

# Target: AgFus1
# Assay: as above
# Method in brief: as §1
row,Binder,SPOT peptide array binding signal intensity
1,B1,≤ 0

# Target: AgHof1
# Assay: as above
# Method in brief: as §1
row,Binder,SPOT peptide array binding signal intensity
1,B1,≤ 0

# Target: AgHse1
# Assay: as above
# Method in brief: as §1
row,Binder,SPOT peptide array binding signal intensity
1,B1,≤ 0

# Target: AgLsb1
# Assay: as above
# Method in brief: as §1
row,Binder,SPOT peptide array binding signal intensity
1,B1,≤ 0

# Target: AgLsb4
# Assay: as above
# Method in brief: as §1
row,Binder,SPOT peptide array binding signal intensity
1,B1,≤ 0

# Target: AgMyo5
# Assay: as above
# Method in brief: as §1
row,Binder,SPOT peptide array binding signal intensity
1,B1,1730

# Target: AgNbp2
# Assay: as above
# Method in brief: as §1
row,Binder,SPOT peptide array binding signal intensity
1,B1,≤ 0

# Target: AgRvs167
# Assay: as above
# Method in brief: as §1
row,Binder,SPOT peptide array binding signal intensity
1,B1,≤ 0

# Target: AgSho1
# Assay: as above
# Method in brief: as §1
row,Binder,SPOT peptide array binding signal intensity
1,B1,≤ 0

# Target: AgSla1-D1-D2
# Assay: as above
# Method in brief: as §1
row,Binder,SPOT peptide array binding signal intensity
1,B1,≤ 0

# Target: AgSla1-D3
# Assay: as above
# Method in brief: as §1
row,Binder,SPOT peptide array binding signal intensity
1,B1,≤ 0

# Target: CaAbp1-D1
# Assay: as above
# Method in brief: as §1
row,Binder,SPOT peptide array binding signal intensity
1,B1,≤ 0

# Target: CaAbp1-D2
# Assay: as above
# Method in brief: as §1
row,Binder,SPOT peptide array binding signal intensity
1,B1,≤ 0

# Target: CaBbc1
# Assay: as above
# Method in brief: as §1
row,Binder,SPOT peptide array binding signal intensity
1,B1,≤ 0

# Target: CaBem1-D1
# Assay: as above
# Method in brief: as §1
row,Binder,SPOT peptide array binding signal intensity
1,B1,8.5

# Target: CaBzz1-D1
# Assay: as above
# Method in brief: as §1
row,Binder,SPOT peptide array binding signal intensity
1,B1,≤ 0

# Target: CaBzz1-D2
# Assay: as above
# Method in brief: as §1
row,Binder,SPOT peptide array binding signal intensity
1,B1,2.5

# Target: CaCyk3
# Assay: as above
# Method in brief: as §1
row,Binder,SPOT peptide array binding signal intensity
1,B1,≤ 0

# Target: CaFus1
# Assay: as above
# Method in brief: as §1
row,Binder,SPOT peptide array binding signal intensity
1,B1,≤ 0

# Target: CaHof1
# Assay: as above
# Method in brief: as §1
row,Binder,SPOT peptide array binding signal intensity
1,B1,≤ 0

# Target: CaHse1
# Assay: as above
# Method in brief: as §1
row,Binder,SPOT peptide array binding signal intensity
1,B1,≤ 0

# Target: CaLsb1
# Assay: as above
# Method in brief: as §1
row,Binder,SPOT peptide array binding signal intensity
1,B1,≤ 0

# Target: CaLsb4
# Assay: as above
# Method in brief: as §1
row,Binder,SPOT peptide array binding signal intensity
1,B1,≤ 0

# Target: CaMyo5
# Assay: as above
# Method in brief: as §1
row,Binder,SPOT peptide array binding signal intensity
1,B1,510

# Target: CaNbp2
# Assay: as above
# Method in brief: as §1
row,Binder,SPOT peptide array binding signal intensity
1,B1,≤ 0

# Target: CaRvs167
# Assay: as above
# Method in brief: as §1
row,Binder,SPOT peptide array binding signal intensity
1,B1,≤ 0

# Target: CaRvs167-3
# Assay: as above
# Method in brief: as §1
row,Binder,SPOT peptide array binding signal intensity
1,B1,0.5

# Target: CaSho1
# Assay: as above
# Method in brief: as §1
row,Binder,SPOT peptide array binding signal intensity
1,B1,≤ 0

# Target: CaSla1-D1-D2
# Assay: as above
# Method in brief: as §1
row,Binder,SPOT peptide array binding signal intensity
1,B1,≤ 0

# Target: CaSla1-D3
# Assay: as above
# Method in brief: as §1
row,Binder,SPOT peptide array binding signal intensity
1,B1,≤ 0

# Target: ScAbp1
# Assay: as above
# Method in brief: as §1
row,Binder,SPOT peptide array binding signal intensity
1,B1,≤ 0
